Assay outcomes (PubChem BioAssay)
Only a selection was taken, and hits are over-represented in it overall.
HT1080 IDH1KD tx – kills HT-1080 cells with IDH1 knockdown; HT-1080 IDH1 knockdown viability, ATP luminescence, 48 h; Potency, µM (top dose mostly 46.1 µM), usual class: cytotoxic; actives 2% (n = 360,000)
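% activity derives from luminescence (CellTiter-Glo), normalised to DMSO and no-cell wells. HT-1080-IDH1KD cells, 750/well, had 48 h compound exposure at 37 °C.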
ALOX12 inh – blocks human arachidonate 12S-lipoxygenase; P18054; purified 12hLO, xylenol orange hydroperoxide absorbance; Potency, µM (titrated, usually from 108 µM), hits mostly inhibitors; actives 1.1% (n = 580,000)
Target sequence (P18054 whole entry, looked up): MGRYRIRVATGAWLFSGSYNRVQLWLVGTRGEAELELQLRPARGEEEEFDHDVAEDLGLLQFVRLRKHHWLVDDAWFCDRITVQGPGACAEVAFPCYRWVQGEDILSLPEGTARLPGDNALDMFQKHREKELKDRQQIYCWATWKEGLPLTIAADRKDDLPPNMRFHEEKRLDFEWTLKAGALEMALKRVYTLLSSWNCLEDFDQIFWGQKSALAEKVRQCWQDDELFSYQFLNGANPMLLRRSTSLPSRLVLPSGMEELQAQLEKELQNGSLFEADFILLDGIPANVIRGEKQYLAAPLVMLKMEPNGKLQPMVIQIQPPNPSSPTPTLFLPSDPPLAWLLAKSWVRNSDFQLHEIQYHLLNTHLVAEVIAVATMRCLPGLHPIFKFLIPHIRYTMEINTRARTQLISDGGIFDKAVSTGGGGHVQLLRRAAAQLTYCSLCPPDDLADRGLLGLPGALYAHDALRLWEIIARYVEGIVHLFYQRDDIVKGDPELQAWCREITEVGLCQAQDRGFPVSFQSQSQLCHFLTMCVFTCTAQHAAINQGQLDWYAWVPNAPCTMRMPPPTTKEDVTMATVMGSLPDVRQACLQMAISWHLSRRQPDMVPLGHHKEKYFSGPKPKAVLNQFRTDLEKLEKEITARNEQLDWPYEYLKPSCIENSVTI
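Purified human 12hLO at 150 nM in 25 mM Hepes, 0.01% Triton X-100, pH 7.0, preincubated 15 min at room temperature with compound. Reaction started with 40 uM arachidonic acid, 30 min at room temperature. Hydroperoxide measured by Fe-xylenol orange, 573/405 nm absorbance ratio.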
HT1080NT lethal – kills 2HG-producing HT-1080-NT fibrosarcoma cells | HT-1080-NT fibrosarcoma viability, CellTiter-Glo ATP luminescence, 48 h | Potency, µM (highest dose often 46.1 µM), most hits filed as cytotoxic | actives 1.6% (n = 360,000) | AID 686970;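 further: NT is the 2HG producing partner of a matched IDH1 knockdown line; nearly all actives have a fitted effect of over 55% in size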
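Viability by CellTiter-Glo luminescence after 48 h compound exposure at 37C of HT-1080-NT cells (750/well, RPMI, 5% FBS). % activity scaled between DMSO wells and medium-only wells, then curve-fitted and categorized by curve class.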
TDP1 cell CPT – growth inhibition of DT40 Tdp1-/-;hTDP1 cells with camptothecin (screen for TDP1 inhibitors). chicken DT40 Tdp1-/-;hTDP1 cells + 20 nM CPT, ATP luminescence, 48 h. Potency, µM (doses to about 46.2 µM), hits mostly inhibitors. actives 12% (n = 420,000); further: nearly all actives have a fitted effect of over 55% in size
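Chicken DT40 Tdp1-/- cells stably complemented with human TDP1 were seeded at 400 cells/well in medium containing 20 nM camptothecin, exposed to pin-transferred compounds, and grown at 37 °C for at least 48 hr. Viability was read as ATP luminescence.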
IL1B secr inh – inflammasome signaling inhibition, IL-1 beta readout | THP-1 LPS/ATP IL-1B secretion, AlphaLISA, 16 h; stronger effect = lower value | activity change, % at 57.5 µM | actives 4.7% (n = 360,000) | AID 743279; in the data active means activity change below about -50%; inconclusive means mostly about -30% to -49%
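THP-1 cells pretreated 1 hr with compounds (up to 57.5 uM final), then stimulated with LPS (250 ng/mL final) plus ATP (1.25 mM final); secreted IL-1B measured by AlphaLISA after 16 hr, decreased signal indicating inhibition.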
TDP1 cell noCPT – qHTS for Inhibitors of human tyrosyl-DNA phosphodiesterase 1 (TDP1): qHTS in cells in absence of CPT | actives 15% (n = 420,000) | Potency, µM (top dose mostly 46.2 µM), hits mostly inhibitors | DT40 Tdp1-/- hTDP1 cells, no CPT, ATP luminescence, 48 h; further: nearly all actives have a fitted effect of over 55% in size
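Cells were dispensed at 400 per well, compounds added by pin tool, plates incubated ≥48 hr at 37 °C, then CellTiter-Glo added for 30 min at room temperature before luminescence reading. Line: DT40 Tdp1-/- complemented with hTDP1; camptothecin omitted.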
A number is an active result; . = inactive; ? = inconclusive; / = no result given; [ ] = another dose, or the depositor's remark. Unless noted, the call rests on the fitted dose curve; in most records, active means well fitted curve in the direction sought with a large enough effect; inconclusive means small, poorly fitted or top-dose-only effect, or another doubt; inactive means no such curve, though single readings can be large; an effect the other way counts as inactive or inconclusive.

SMILES | HT1080 IDH1KD tx | ALOX12 inh | HT1080NT lethal | TDP1 cell CPT | IL1B secr inh | TDP1 cell noCPT
O=C(Nc1ccc(F)c(Cl)c1)c1cc(C2CCCCN2C(=O)c2ccc(Cl)cc2)on1 (stereo not drawn) | . | ? | . | 20.6µM | ? | 20.6µM
O=C(Nc1ccc(NC(=S)NC(=O)c2ccccc2Cl)cc1)c1cccc(Cl)c1 | ? | . | . | 18µM | . | 16µM
Cc1nc(NC(C)c2ccccc2)c2oc3ccccc3c2n1 (stereo not drawn) | ? | . | . | 20.6µM | . | 10.3µM
CCc1ccc(OCC(=O)NC(NC(=S)Nc2ccccc2OC)C(Cl)(Cl)Cl)cc1 (stereo not drawn) | . | . | . | ? | . | ?
CCOc1ccc(S(=O)(=O)c2c(C(=O)c3ccccc3)cnc3cc4c(cc23)OCCO4)cc1 | . | . | . | ? | . | 10.3µM
O=[N+]([O-])c1ccc(N2CCCC2)nc1 | . | . | . | . | / | .
Cc1ccc(NC(=O)c2ncn(CCCN3CCN(c4ccccn4)CC3)n2)cc1C | . | ? | . | ? | . | 25.9µM
CC(=O)NC(C)(c1ccccc1)c1nc(-c2cccc(F)c2)cs1 (stereo not drawn) | . | . | . | 29µM | / | ?
O=[N+]([O-])c1ccccc1S(=O)c1ccccc1[N+](=O)[O-] | ? | . | 21µM | 10µM | . | 16µM
COCC(=O)Nc1nc2c(s1)C[C@@H]1[C@](C)(CO)[C@H](O)CC[C@@]1(C)[C@@H]2CC(=O)NCc1ccccc1 | / | . | / | / | / | /
COc1ccc(-c2cc(-c3ccc(O)cc3)nc(N)c2C#N)cc1OC | ? | . | . | ? | . | ?
Cc1nc(N)nc(Nc2ccc(C#N)cc2)c1Br | . | . | . | ? | . | ?
Cc1cccc(C)c1NC(=O)C(c1ccc(C#N)cc1)n1c(=O)c(-c2cc3ccccc3[nH]2)nc2ccccc21 (stereo not drawn) | ? | . | ? | 11.6µM | . | 9.2µM
O=C(NCCS(=O)(=O)N1CCN(c2cccc(Cl)c2)CC1)c1cc(=O)c2ccccc2o1 | . | . | . | ? | . | 2.06µM
O=C(Nc1ccc(Br)cc1)N1CCc2ccccc2C1 | . | . | . | . | -83 | .
COc1cc(C2CC(=O)Oc3cc4c(cc32)OCO4)cc(OC)c1OC (stereo not drawn) | . | ? | . | . | . | .
Cc1ccc(-c2csc(N3CCN(CCCn4c(-c5ccncc5)nc5ccccc54)CC3)n2)cc1 | ? | . | ? | 5.8µM | . | 3.7µM
COc1ccccc1NC(=O)N1CCN2C(=O)NC[C@H]2C1 | / | . | / | / | / | /
NC(=S)N=Nc1ccc(O)cc1 | . | ? | . | 21µM | . | 18µM
CCc1nc(-c2c3n(c(=O)n(Cc4ccccc4)c2=O)CCCCC3)no1 | / | . | / | / | / | /
Cc1cccc(/C(N)=N/OC(=O)c2cccs2)c1 | . | . | . | . | . | .
Cc1ccc(OCc2nc(-c3ccc(C(=O)N4CCN(c5cc(Cl)ccc5C)CC4)cc3)oc2C)cc1 | / | . | / | 23µM | / | 12µM
Cc1ccc(S(=O)(=O)Nc2ccc3ccccc3c2)cc1 | . | ? | . | ? | ? | ?
Cn1ccc(C(=O)N2CC3ON=C(C(=O)NCc4cccnc4)C3C2)n1 (stereo not drawn) | / | .[6.33 µM] | / | / | / | /
CCCCCCCN1CCC(=O)N([C@H](CO)Cc2ccccc2)CC1 | . | . | . | 21µM | . | 13µM
SMILES | HT1080 IDH1KD tx | ALOX12 inh | HT1080NT lethal | TDP1 cell CPT | IL1B secr inh | TDP1 cell noCPT
OC[C@@H]1CN(Cc2ccc(-c3ccccc3)cc2)C[C@H](n2cnc3c(NC4CCC4)ncnc32)O1 | 16µM | ? | 13µM | 4.1µM | . | 4.1µM
O=C(/C=C/c1ccco1)NC(=S)Nc1nc(-c2ccc3ccccc3c2)cs1 | ? | ? | ? | 3.3µM | . | 4.1µM
Cc1ccc(CNC(=O)Cn2cnc(S(=O)(=O)N3CCC(C)CC3)c2)o1 | . | . | . | . | . | .
CC(=O)NS(=O)(=O)c1ccc(NC(=S)Nc2ccccc2)cc1 | . | . | . | . | . | .
O=C(Nc1ccccc1)C1C2CCC3C(CCC21)C3(Cl)Cl (stereo not drawn) | . | . | . | . | . | .
O=C(C1CC1)N1CCC(c2nc(-c3ccc4nc[nH]c4c3)no2)CC1 | / | . | / | / | / | /
